SMILES strings stand for the structures. About 700 (0.21%) of roughly 340,000 compounds were called active. No stated cut-off is given here; in the data, active means inhibition above about 22% (passing the limit was not always enough); inactive means the rest. The sample as a whole holds a higher share of actives than the screen did.

The target of the experiment is Mu-type opioid receptor (Homo sapiens) + Delta-type opioid receptor (Homo sapiens) (UniProt P35372+P41143). Nature of the experiment: OPRM1-OPRD1 heterodimer inverse agonism – cell-based, luminescence, primary screen (AID 504357).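 Further: 0% = cells with DMSO and 100% = wells without cells with DMSO.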 Conditions: cell-based MOR-DOR heterodimer luminescence, at 9.3 µM, stronger effect = higher value.
Mu-type opioid receptor (Homo sapiens) + Delta-type opioid receptor (Homo sapiens), sequence (P35372 whole entry, looked up): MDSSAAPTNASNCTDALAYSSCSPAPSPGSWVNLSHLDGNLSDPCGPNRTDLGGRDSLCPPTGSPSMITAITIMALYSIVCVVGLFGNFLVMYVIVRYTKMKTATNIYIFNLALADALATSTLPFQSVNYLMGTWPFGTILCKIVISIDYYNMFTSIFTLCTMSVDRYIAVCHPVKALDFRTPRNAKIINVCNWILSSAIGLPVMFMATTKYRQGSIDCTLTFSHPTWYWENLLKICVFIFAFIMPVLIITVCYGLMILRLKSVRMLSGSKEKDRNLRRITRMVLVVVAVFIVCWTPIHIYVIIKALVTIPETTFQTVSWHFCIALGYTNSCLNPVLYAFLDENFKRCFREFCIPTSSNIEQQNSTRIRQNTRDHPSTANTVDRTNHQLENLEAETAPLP
Mu-type opioid receptor (Homo sapiens) + Delta-type opioid receptor (Homo sapiens), sequence (P41143 whole entry, looked up): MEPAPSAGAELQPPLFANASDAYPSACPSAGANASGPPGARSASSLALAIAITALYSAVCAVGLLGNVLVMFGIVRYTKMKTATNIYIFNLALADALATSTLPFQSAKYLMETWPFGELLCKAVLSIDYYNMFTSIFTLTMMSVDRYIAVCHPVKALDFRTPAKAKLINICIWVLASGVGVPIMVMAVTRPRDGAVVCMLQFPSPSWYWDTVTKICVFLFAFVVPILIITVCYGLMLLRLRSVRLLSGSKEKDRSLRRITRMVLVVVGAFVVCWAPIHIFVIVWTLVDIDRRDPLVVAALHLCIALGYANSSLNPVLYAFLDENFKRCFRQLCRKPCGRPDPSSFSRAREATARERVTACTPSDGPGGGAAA
What is called inhibition is the change of the read-out against control, counted positive when it falls. Consider `C/C(O)=C\c1nc(=O)c2c(C)cc(C)nc2n1-c1ccccc1`, for which the inhibition was -10.5% (inactive).

Consider `COC(CNC(=O)c1ccc2c(c1)ncn2-c1cc(C)cc(C)c1)OC`, for which the inhibition is 13% (inactive).

As to `CSCCC(NC(=O)COc1ccccc1)C(=O)OCCOc1ccc(Br)cc1` (centres undefined), the inhibition is -28.3% (inactive).

Regarding `CC1CCN(C(=O)c2ccc3c(=O)n4c(nc3c2)CCCCC4)CC1`, the inhibition was -4.92% (inactive).

`Cc1cccc(N(C)C(=O)c2cc(S(=O)(=O)N3CCCCC3)c[nH]2)c1`: the inhibition is -2.65% (inactive).

In the case of `COC(=O)Cc1ccc(NC(=S)NCc2ccccc2)cc1`, the inhibition is 5.98% (inactive).

As to `O=C(O)CCN1C(=O)CC2(CCCCC2)C1=O`, the inhibition was 14.8% (inactive).

For the molecule `CCOC(=O)N1CCN(C(=O)c2ccccc2N(Cc2ccccc2)S(=O)(=O)c2ccc(OC)cc2)CC1`, the inhibition is -2.13% (inactive).

`O/N=C(\c1ccc2c(c1)OCCO2)C1CCCCC1`: the inhibition was 10.1% (inactive).

With `Cc1cc(/C=C2/SC(=O)N(CC(=O)OC(C)C)C2=O)c(C)n1C`, the inhibition was 5.02% (inactive).

`COc1ccc(NC(=O)CCn2ccnc2)c(OC)c1`: the inhibition is 9.95% (inactive).

Take `CC(C)OC(=O)CN1CCN(c2ccc(Cl)cc2)CC1`: the inhibition is -2.26% (inactive).

Regarding `Cc1cc(C)cc(NC(=O)C2CCCN2S(=O)(=O)c2cccc3cccnc23)c1` (centres undefined), the inhibition was 7.78% (inactive).

In the case of `COc1ccc(N2CC(NS(=O)(=O)c3ccc4ccccc4c3)CC2=O)cc1` (centres undefined), the inhibition was 7.42% (inactive).

On to `O=S(=O)(c1ccc(Br)c2ccccc12)N1CCOCC1`, for which the inhibition is 15.2% (inactive).

Take `CCNc1nc(NC(C)C)nc(OCCOC(=O)c2ccccc2)n1`: the inhibition is 0.3% (inactive).

`Cc1cc(Cl)c2oc(C(=O)N(C)C(C)c3ccccn3)c(C)c2c1` (centres undefined): the inhibition is -14% (inactive).

With `CN(c1ccccc1)S(=O)(=O)c1ccc(NC(=O)COc2ccccc2)cc1`, the inhibition was 31.1% (active).

Turning to `Cc1cccc(-n2c(SCC(N)=O)nc3c(c2=O)C2(CCCCC2)Cc2ccccc2-3)c1`, the inhibition is -5.65% (inactive).

With `CCn1cc(/C=C2/SC(=S)NC2=O)c(C)n1`, the inhibition is 9.33% (inactive).

As to `CCCCCC(=O)NC(=S)NNC(=O)c1ccc([N+](=O)[O-])cc1`, the inhibition was -3.86% (inactive).

Take `CCC1Nc2ncnc(N3CCN(c4ccccc4)CC3)c2N(Cc2ccc(Cl)cc2)C1=O` (centres undefined): the inhibition is 72.3% (active).

Consider `Cc1cccc(N=Nc2c(O)[nH]c3ccc(F)cc23)c1`, for which the inhibition was 33% (active).

As for `N#CC1=C(N)C(C#N)(C#N)[C@H](c2ccsc2)[C@H]2COCC=C12`, the inhibition was 25.7% (active).

Turning to `Cc1ccccc1NC(=O)c1cc(S(=O)(=O)N2CCOCC2)cs1`, the inhibition was 4.89% (inactive).

On to `O=C(CCN1CCN(C/C=C/c2ccccc2)CC1)Nc1ccccc1Cl`, for which the inhibition is 1.43% (inactive).

As to `Cc1ccc(C(=O)NC2CCN(C(=O)Nc3ccc(F)cc3)CC2)cc1`, the inhibition is 6.33% (inactive).

`O=C(c1cc2ccccc2s1)N1CCN(c2ccccn2)CC1`: the inhibition is 5.35% (inactive).

Regarding `CCNC(=S)NNC(=O)Cc1ccccc1`, the inhibition is 2.92% (inactive).

Regarding `CC(=O)c1ccc(NC(=O)C(C)N(C)CC(=O)Nc2ccccc2Cl)cc1` (centres undefined), the inhibition was 2.42% (inactive).

Take `Cc1ccc2c(c1)C(O)(CC(=O)c1cccnc1)C(=O)N2` (centres undefined): the inhibition is 37.3% (active).

On to `CN(C(=O)CCn1c(=S)oc2ccccc21)C1CCCCC1`, for which the inhibition is 10.3% (inactive).

Take `CC(c1ccco1)N(C(=O)c1ccc(S(=O)(=O)N2CCCCC2)cc1)c1ccccn1` (centres undefined): the inhibition is 13.7% (inactive).

On to `CN(CC(=O)Nc1cccc2c1CCCC2)S(=O)(=O)c1ccc(Cl)cc1`, for which the inhibition was -0.65% (inactive).

For the molecule `Cc1cc(C)c(S(=O)(=O)N2CCC(C(=O)OCc3c(C)noc3C)CC2)c(C)c1`, the inhibition is 6.69% (inactive).

For the molecule `CN(c1ccccc1)S(=O)(=O)c1cc(C(=O)N2CCN(c3ncccn3)CC2)ccc1Cl`, the inhibition is 2.36% (inactive).

`O=S(=O)(c1cnccc1N1CCN(/N=C/c2ccc(Br)cc2)CC1)N1CCCCC1`: the inhibition is 6.92% (inactive).

With `CCCCCC(O)(CCN1CCCCC1)c1ccccc1` (centres undefined), the inhibition was 4.99% (inactive).

In the case of `COc1ccc(-n2c(O)c(C=NCC(c3ccco3)N3CCCC3)c3ccccc3c2=O)cc1OC` (centres undefined), the inhibition is 12.1% (inactive).

Consider `Cc1ccccc1C(CC(=O)c1cccs1)C(C#N)C#N` (centres undefined), for which the inhibition was 8.61% (inactive).

Take `Cc1cc(=O)oc2c1c(C)nn2-c1ccc(Cl)cc1`: the inhibition was 11% (inactive).

Regarding `CCc1c(Nc2ccccc2C)nc(N)[nH]c1=O`, the inhibition was 0.05% (inactive).

Regarding `CC(OC(=O)CN1C(=O)c2ccccc2C1=O)C(=O)c1ccccc1` (centres undefined), the inhibition was 9.57% (inactive).

As for `COc1ccc(CNCCCn2cnc3c(OCc4ccccc4)ncnc32)cc1`, the inhibition was 11.7% (inactive).

For `COc1ccccc1CN1CCCC(N2CCN(c3ccc(F)cc3)CC2)C1` (centres undefined), the inhibition is 8.79% (inactive).

Consider `COc1cc(/C=C/C(=O)N2CCc3ccccc3C2)cc(OC)c1OC`, for which the inhibition was 15.2% (inactive).

For `CSCCC(NC(=O)COc1ccccc1)C(=O)OCc1ccc(Cl)cc1` (centres undefined), the inhibition is -17.1% (inactive).

`CC(C)CCSc1ncnc2c1oc1nc3c(cc12)COC(C)(C)C3`: the inhibition is 5.61% (inactive).

For `Cc1cc(C)cc(N)c1`, the inhibition was 14.8% (inactive).

Regarding `Cc1cc(O)c(C2(O)C(=O)Nc3ccccc32)cc1C` (centres undefined), the inhibition was 10.4% (inactive).

Consider `NS(=O)(=O)c1ccc(N=Nc2c(O)[nH]c3ccc(Br)cc23)cc1`, for which the inhibition was 16.9% (inactive).

Regarding `O=C(COc1ccccc1)Nc1ccc(F)cc1`, the inhibition was 7.72% (inactive).

With `CCOC(=O)C1CCN(C(=O)CN2C(=O)c3cccnc3Oc3ccc(C)cc32)CC1`, the inhibition is 20% (inactive).

As for `COc1c(C=O)c(CCN(C)C(=O)c2ccc(F)cc2)cc2c1OCO2`, the inhibition is 9.88% (inactive).

Turning to `C=CCN1C(=O)C(O)(CC(=O)c2ccccn2)c2ccccc21` (centres undefined), the inhibition was 15.1% (inactive).

In the case of `CC(=O)c1ccc(NC(=O)CCc2nnc3ccc(NCc4ccco4)nn23)cc1`, the inhibition was 18.1% (inactive).

On to `CC(c1cccnc1)N(CCN(C)C)C(=O)Nc1ccc(Cl)c(Cl)c1` (centres undefined), for which the inhibition was -197% (inactive).

Turning to `Cc1ccc(C(=O)CNc2ccc(F)cc2)cc1`, the inhibition is 42.7% (active).

For `Cc1ccc(Oc2cc(NC(=O)CCCn3nc(C)c([N+](=O)[O-])c3C)cc([N+](=O)[O-])c2)cc1`, the inhibition was -12.5% (inactive).

Values taken from PubChem BioAssay AID504357 (The Scripps Research Institute Molecular Screening Center, 2011).
